PubChem BioAssay AID1159580 (chemical genetic matrix, 2015)
In all, about 5,500 compounds went through this assay and about 2,000 (36%) were called active. Roughly 18% stayed inconclusive and do not appear here. Cut-off read from the data, not from the text of the source: active = normalized growth mostly below about 0.91 (no sharp cut-off); inconclusive = no clear call, values can overlap the other calls; inactive = mostly above about 0.92. The list shows a part of the results.

Assay: chemical genetic growth profiling, strain panel (AID 1159580);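 note: tested at 20 µM; growth read once vehicle control cultures reached saturation at 30 °C; 1 = growth at the plate median or of vehicle wells; lower values mean less growth of the strain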
Conditions: S. cerevisiae deletion strains, growth OD

Measured: normalized growth

Nc1ccc(CCN2CCN(c3cccc(C(F)(F)F)c3)CC2)cc1
active: locus YGR229C, strain SMI1, stronger effect = lower value 0.501
inactive: locus YAL040C, strain CLN3, stronger effect = lower value 1.05 | locus YCL061C, strain MRC1 (second series), stronger effect = lower value 0.973 | locus YDR363W, strain ESC2, stronger effect = lower value 0.894 | locus YER002W, strain NOP16, stronger effect = lower value 1.03 | locus YMR307W, strain GAS1, stronger effect = lower value 1.02 | locus YNL175C, strain NOP13, stronger effect = lower value 1.02 | locus YNL197C, strain WHI3, stronger effect = lower value 1 | locus YNL224C, strain SQS1, stronger effect = lower value 1.01 | locus YOR083W, strain WHI5 (second series), stronger effect = lower value 1.02
